# Laboratory results taken from PubChem BioAssay AID645 (SRMLSC, 2007).
# Hit rate of the full screen: of about 65,000 compounds, about 450 (0.69%) were called active.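 Rule for the calls: active = HER2 level under 5% of the carrier-only control; inconclusive = no clear call, values can overlap the other calls; inactive = the rest.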 Many of the other results were omitted from the sample, so actives are more common in it than they were.
# Target: Receptor tyrosine-protein kinase erbB-2 (Homo sapiens) (UniProt P04626)
# Assay: reducers of endogenous HER2 protein levels – SKBR-3 cells, AlphaScreen, 66K library, primary screen (AID 645);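 note: 100% = DMSO carrier and 0% = 500 nM PU-H71 HSP90 inhibitor; lower value means stronger loss of Her2 protein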
# Details: SKBR-3 HER2 protein level, 18-24 h, at 10 µM, stronger effect = lower value
# Receptor tyrosine-protein kinase erbB-2 (Homo sapiens), sequence (P04626 whole entry, looked up): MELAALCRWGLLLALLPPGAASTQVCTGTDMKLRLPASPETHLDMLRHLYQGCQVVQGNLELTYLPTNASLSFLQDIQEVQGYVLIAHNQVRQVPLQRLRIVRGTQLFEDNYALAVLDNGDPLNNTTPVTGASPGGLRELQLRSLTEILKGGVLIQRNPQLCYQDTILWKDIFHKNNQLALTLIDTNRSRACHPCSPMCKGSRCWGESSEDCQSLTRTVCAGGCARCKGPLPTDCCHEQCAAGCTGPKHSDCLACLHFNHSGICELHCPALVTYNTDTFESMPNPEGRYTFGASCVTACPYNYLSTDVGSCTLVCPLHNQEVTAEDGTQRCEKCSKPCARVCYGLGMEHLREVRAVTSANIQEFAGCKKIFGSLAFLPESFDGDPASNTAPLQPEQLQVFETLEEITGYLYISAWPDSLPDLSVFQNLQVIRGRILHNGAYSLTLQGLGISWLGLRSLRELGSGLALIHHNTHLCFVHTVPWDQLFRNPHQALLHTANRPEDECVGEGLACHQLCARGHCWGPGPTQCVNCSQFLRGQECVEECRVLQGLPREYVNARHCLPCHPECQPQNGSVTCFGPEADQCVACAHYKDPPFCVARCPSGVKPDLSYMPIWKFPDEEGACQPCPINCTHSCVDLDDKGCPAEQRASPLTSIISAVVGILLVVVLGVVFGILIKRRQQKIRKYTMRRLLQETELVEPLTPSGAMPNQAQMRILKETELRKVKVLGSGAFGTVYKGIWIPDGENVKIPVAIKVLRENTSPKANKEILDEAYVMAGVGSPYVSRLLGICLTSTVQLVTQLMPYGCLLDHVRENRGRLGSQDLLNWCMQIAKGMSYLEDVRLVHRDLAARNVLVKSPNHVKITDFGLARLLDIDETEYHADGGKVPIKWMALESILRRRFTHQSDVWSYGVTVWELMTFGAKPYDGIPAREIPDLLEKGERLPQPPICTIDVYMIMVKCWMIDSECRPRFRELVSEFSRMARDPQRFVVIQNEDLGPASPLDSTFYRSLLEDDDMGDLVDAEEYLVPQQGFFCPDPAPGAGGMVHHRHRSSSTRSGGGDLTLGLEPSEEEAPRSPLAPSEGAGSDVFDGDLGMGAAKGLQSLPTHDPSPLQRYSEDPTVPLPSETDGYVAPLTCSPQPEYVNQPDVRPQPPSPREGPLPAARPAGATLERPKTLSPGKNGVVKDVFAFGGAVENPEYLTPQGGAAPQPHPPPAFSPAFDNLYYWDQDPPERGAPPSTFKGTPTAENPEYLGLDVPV
row,Compound,HER2 level % of control
1,COc1ccccc1C(=O)N1CCNC(=O)C1CC(=O)Nc1ccc(Cl)cc1 (stereo not given),67.3% (inactive)
2,O=C(c1ccco1)N1CCN(C(=O)C2CC(c3ccc(F)cc3)=NO2)CC1 (stereo not given),57.7% (inactive)
3,CCC1(C)N(O)C(C)(C)C(c2ccc(OC)cc2)=[N+]1[O-] (stereo not given),90.2% (inactive)
4,CCN(CC)S(=O)(=O)c1ccc(NC(=O)CN(c2cccc(F)c2)S(C)(=O)=O)cc1,152% (inactive)
5,COc1ccc(C(c2nnnn2C2CCCCC2)N2CCN(c3ccccc3F)CC2)cc1 (stereo not given),80.7% (inactive)
6,COc1ccc(CC(=O)Nc2ccc(-c3nnc(-c4ccccc4)o3)cc2)cc1,87.4% (inactive)
7,CC1CCCC(C)N1C(=O)CN1CCN(c2nc(-c3ccc(F)cc3)cs2)CC1 (stereo not given),90.1% (inactive)
8,CCCCN(C)Cc1c(C)[nH]c2ccc(Cl)cc2c1=O,88% (inactive)
9,Cc1nc2cc(-c3ccc(F)cc3)nn2c(N2CCOCC2)c1C,49.6% (inactive)
10,COc1ccccc1N1CCN(Cc2nnnn2CCc2ccccc2)CC1,102% (inactive)
11,CCCCN(CC)CCCNC(=O)CS(=O)(=O)Cc1nc(-c2cccc(OC)c2)oc1C,80.5% (inactive)
12,CC(=O)Nc1ccc(NS(=O)(=O)c2cc(C)sc2C)cc1,-22.3% (active)
13,CCOC(=O)Cc1csc(NC(=O)C(C)(C)C)n1,135% (inactive)
14,CCCn1c(SCC(=O)c2ccc3c(c2)OCCO3)nnc1C(C)C,116% (inactive)
15,Cc1nc2sc(C(c3ccco3)N3CCOCC3)c(O)n2n1 (stereo not given),51% (inactive)
16,CCC(=O)NC(=Nc1nc2ccccc2s1)NC(=O)CC,76% (inactive)
17,Cn1c(SCC(=O)Nc2cccc(O)c2)nnc1-c1ccc(S(=O)(=O)N2CCOCC2)cc1,100% (inactive)
18,COc1ccc(C2C(C#N)=C(N)Oc3n[nH]c(C)c32)cc1CN1CCN(c2ccc(F)cc2)CC1 (stereo not given),117% (inactive)
19,CC1(C)CC(O)C(CCC(O)c2ccccc2)C(C)(C)N1 (stereo not given),89.8% (inactive)
20,Cc1nc2ccc(S(=O)(=O)NCC(=O)O)cc2s1,73.5% (inactive)
21,COc1cccc(NC(=O)C(C)Oc2ccccc2)c1 (stereo not given),87.6% (inactive)
22,Cc1cc(OCCN2CCCC2)ccc1C(C)C,63% (inactive)
23,Cc1ccc(OCC(O)CN2CCN(CC(O)COc3ccc(C)cc3Cl)CC2)c(Cl)c1 (stereo not given),65.4% (inactive)
24,C=CCn1c(N)c(C(=O)OCC(C)C)c2nc3ccccc3nc21,86% (inactive)
25,Cc1ccc(CCNC(=O)C2CCN(S(=O)(=O)N3CCCC3)CC2)cc1,107% (inactive)

row,Compound,HER2 level % of control
1,c1ccc(-n2ncc(-c3nn[nH]n3)n2)cc1,88.5% (inactive)
2,CC(NC(=O)CSc1nc2c(cc1C#N)CN(C)CC2)c1ccccc1 (stereo not given),110% (inactive)
3,C=C(C)COc1ccc(-c2n[nH]c(C)c2-c2ccccc2OC)c(O)c1,-9.89% (active)
4,COc1ccccc1CNC(=O)CCn1c(=O)sc2ccccc21,92.5% (inactive)
5,CCCC1CC(C)(C(=O)Cn2[nH]c(=O)ccc2=O)OC1=O (stereo not given),109% (inactive)
6,OCCNCCCCOc1ccccc1F,116% (inactive)
7,CCN(CC)C(=O)C1CCC(C)(C(=O)O)C1(C)C (stereo not given),100% (inactive)
8,CC(C)C(=O)N1CCN(CCN=CC2=C(O)CC(c3ccco3)CC2=O)CC1 (stereo not given),116% (inactive)
9,COc1ccccc1CNC(=O)Cn1cc2c(n1)CCCC2,95.6% (inactive)
10,CN(C)c1nc2n(c(=O)n1)CCO2,93.2% (inactive)
11,CCn1ncc(Br)c1C(=O)Nc1cc(C)ccc1F,75.8% (inactive)
12,CCCCCCC(=O)N(O)C1CC(=O)N(c2ccccc2)C1=O (stereo not given),81.1% (inactive)
13,COc1ccc(OCC(=O)OCCN(C)C)cc1,117% (inactive)
14,Cc1nc2ccc(S(=O)(=O)NC(C(=O)N3CCCCCC3)C(C)C)cc2s1 (stereo not given),82.8% (inactive)
15,O=C(CSc1nnc(Cn2cnc3ccccc32)o1)c1ccccc1,107% (inactive)
16,COc1cc(NS(=O)(=O)c2ccc(NC(C)=O)cc2)cc(OC)c1,90.4% (inactive)
17,Cn1c(=O)n(C)c(=O)n(CC(=O)N2CCCCC2)c1=O,149% (inactive)
18,CCn1c(SCC(=O)NCC2CCCO2)nc2cc(S(=O)(=O)N3CCCCC3)ccc21 (stereo not given),-27.6% (active)
19,Cc1cc(C)c2c(c1)c(C)cc1nnc(SCC(=O)NCc3ccco3)n12,104% (inactive)
20,Cn1c(=O)c2c(nc(CN3CCOCC3)n2Cc2ccccc2)n(C)c1=O,75.7% (inactive)
21,O.O.O.O=S(=O)([O-])OC[C@H]1O[C@@H](O[C@]2(COS(=O)(=O)[O-])O[C@H](OS(=O)(=O)[O-])[C@@H](OS(=O)(=O)[O-])[C@@H]2OS(=O)(=O)[O-])[C@H](OS(=O)(=O)[O-])[C@@H](OS(=O)(=O)[O-])[C@@H]1OS(=O)(=O)[O-].[Al],102% (inactive)
22,CC1CC(c2ccccc2)n2nc(NC(=O)c3cccs3)nc2N1 (stereo not given),89% (inactive)
23,Cc1ccccc1CN1CCN(C(=O)c2cccc(F)c2)CC1,79% (inactive)
24,CC(=O)Nc1ccc(S(=O)(=O)Nc2cccc(NC(=O)C(C)(C)C)c2)cc1,127% (inactive)
25,COc1ccc2oc(C)c(NC(C)=O)c2c1,71.5% (inactive)

row,Compound,HER2 level % of control
1,CCN1C(=O)/C(=C2\SC(N3CCCCC3)=NC2=O)c2ccccc21,121% (inactive)
2,COc1cccc(C(=O)Nc2c3c(nn2-c2cccc(C)c2C)CS(=O)(=O)C3)c1OC,119% (inactive)
3,CC1CCC(NS(=O)(=O)c2ccc3c(c2)n(C)c(=O)c(=O)n3C)CC1 (stereo not given),76.3% (inactive)
4,CCS(=O)(=O)NCCc1ccc(OC)c(OC)c1,90.2% (inactive)
5,Cc1nnc(NC2=NCCCCC2)o1,106% (inactive)
6,Cc1c(NC(=O)c2coc(=O)c(Br)c2)c(=O)n(-c2ccccc2)n1C,-15.4% (active)
7,Cc1cc(=O)[nH]c(SCc2cc(Cl)ccc2OC(F)F)n1,103% (inactive)
8,Cc1nc(C)c2c(c1C(F)(F)F)-c1ccccc1C2(F)F,78.7% (inactive)
9,C=CCn1c(N)c(S(=O)(=O)c2cccs2)c2nc3ccccc3nc21,86.9% (inactive)
10,CSC1=N/C(=C\C=C\c2cccs2)C(=O)S1,0.09% (active)
11,CCn1nc(C(=O)OCC(=O)N2c3ccccc3CC2C)c2ccccc2c1=O (stereo not given),106% (inactive)
12,Cc1c(CN2CCC(C)CC2)c(=O)n(-c2ccccc2)n1C,107% (inactive)
13,O=C(Nc1cccc(Cl)c1)OCc1ccccn1,91.3% (inactive)
14,CCOC(=O)C1CCCN(C(=O)c2sc3nc(C)nc(N4CCOCC4)c3c2C)C1 (stereo not given),87.2% (inactive)
15,Cn1c(=O)c2cn(-c3cccc4ccccc34)cc2n(C)c1=O,94.5% (inactive)
16,CCOC(=O)Cc1c(C)nc2c(C#N)c(C)nn2c1C,92.6% (inactive)
17,S=C1SCN(CCN2CCOCC2)CN1Cc1ccccc1,3.88% (active)
18,COc1ccc(C(=O)N2CCC(C(=O)Nc3cccc(C)c3)CC2)cc1OC,97.1% (inactive)
19,COCCOC(=O)C1=C(C)NC(=O)NC1c1ccc(Cl)cc1 (stereo not given),95.6% (inactive)
20,COCCCNC(=O)CCc1nc2cccnc2n1Cc1ccc(OC)cc1,96.5% (inactive)
21,C/C(=C\C(=O)c1ccccc1)Nc1cccc(O)c1,58.9% (inactive)
22,CCCCn1c(SCC(=O)NCC2CCCO2)nc2ccc(N3CCOCC3)cc2c1=O (stereo not given),92.5% (inactive)
23,N#CC1=C(SCc2ccccc2)NC(=O)C(C#N)C12CCCC2 (stereo not given),88.2% (inactive)
24,O=C(O)CN(Cc1ccco1)S(=O)(=O)c1ccccc1,110% (inactive)
25,COc1ccc(NC(C)=O)cc1NC(=O)CN1CCN(C2c3ccccc3-c3ccccc32)CC1,71.4% (inactive)

row,Compound,HER2 level % of control
1,Cn1c(=O)c2c(nc(N3CCCCCC3)n2CC(O)COc2ccc(Cl)cc2)n(C)c1=O (stereo not given),89% (inactive)
2,CCC(c1nnnn1Cc1ccccc1)N(Cc1cc2cc(OC)ccc2[nH]c1=O)CC1CCCO1 (stereo not given),117% (inactive)
3,O=C(Cn1c(-c2ccccn2)nc2ccccc21)NCCN1CCOCC1,79.8% (inactive)
4,CCCC(NS(=O)(=O)c1ccc(OC)cc1)C(=O)O (stereo not given),96.9% (inactive)
5,Cc1cc(C)nc(NC(=O)C(C)N2C(=O)c3ccccc3C2=O)n1 (stereo not given),89.5% (inactive)
6,CCC(=O)c1cc2c(cc1NC(=O)c1cccs1)OCCO2,102% (inactive)
7,Nc1nonc1-c1noc(-c2ccc(Br)o2)n1,79.9% (inactive)
8,COC(=O)Nc1c(C)n(C)n(-c2ccccc2)c1=O,89.1% (inactive)
9,Cc1ccc(NC(=O)C2CC(c3ccc(F)cc3)=NO2)cc1 (stereo not given),127% (inactive)
10,O=c1[nH]c(-c2ccccc2)c(-c2ccccc2)[nH]1,88.4% (inactive)
11,COc1cc(Br)cc(/C=N/c2ncn[nH]2)c1O,92.3% (inactive)
12,COc1cc(C2C(C(=O)Nc3ccccc3OC)=C(C)Nc3ncnn32)ccc1O (stereo not given),106% (inactive)
13,CCCC1C(c2ccccc2)C(C#N)(C#N)C2(C#N)CC1(N)NC2=O (stereo not given),-19.3% (active)
14,CCC(c1nnnn1Cc1ccco1)N(CCc1ccccc1)Cc1cc2ccc(OC)cc2[nH]c1=O (stereo not given),76.1% (inactive)
15,O=C(Nc1cc(=O)[nH]c2ncnn12)c1ccccc1Cl,92% (inactive)
16,CCOC(=O)c1sc2nc(CSCC(=O)OCc3ccc(C(=O)OC)o3)[nH]c(=O)c2c1C,60.2% (inactive)
17,O=C1CSC(=O)N1CCOCCN1C(=O)CSC1=O,104% (inactive)
18,CC1=C(C)CC2C(=O)N(c3cccc4ccccc34)C(=O)C2C1 (stereo not given),102% (inactive)
19,COc1nc(OC)nc(N(C)CCO)n1,97.4% (inactive)
20,CCOc1ccc(NCCC(=O)c2ccc3c(c2)OCO3)cc1,95.7% (inactive)
21,CCOP1(=O)C=C(C(C)(C)C)OC1c1ccc(F)cc1 (stereo not given),-28.1% (active)
22,Cn1c(-c2ccc(F)cc2)cnc1SCC(=O)NCc1ccco1,85.8% (inactive)
23,CCOC(=O)N1CCN(C(=O)CN(c2ccc(C)c(C)c2)S(=O)(=O)c2ccccc2)CC1,224% (inactive)
24,CN(C)CCNC(=O)C(C(=O)c1ccccc1)n1ccccc1=O (stereo not given),99.7% (inactive)
25,N#CCCn1cnc2ccccc21,106% (inactive)
